# PubChem BioAssay AID720533 (National Center for Advancing Translational Sciences (NCATS), 2013)
# Out of some 18,000 compounds screened, about 750 (4.2%) were called active. Roughly 13% stayed inconclusive and do not appear here. Shown is part of a subset that was picked to be rich in actives. Values without a mark were called inactive. The call rests on the fitted dose curve; tested in HEK293 cells.
# Assay: qHTS for Inhibitors of binding or entry into cells for Lassa Virus
# Conditions: Lassa virus pseudotyped entry inhibition, cell-based qHTS; series mostly up to 49.2 µM; activity change, negative = inhibition: at the top concentration
# On the % scale 0 is the no-effect control and ±100 the full control effect; potency means the concentration at half of the fitted maximal effect.
Structure (SMILES),"activity change, negative = inhibition",Potency
COc1c(O)cc2oc(-c3ccc(O)c(O)c3)cc(=O)c2c1O,-13.1%,–
N#Cc1c(Cl)c(Cl)c(Cl)c(C#N)c1Cl,–,2.24 µM (active)
COc1cc(=O)n2c(c1C(=O)NC(C)c1ccco1)CCN(C(=O)c1cn3ccc(C)cc3n1)CC2 (stereo unspecified),-8.78%,–
Cc1ccc(-c2cc(=O)c3ccc(Cl)cc3[nH]2)cc1,0.446%,–
O=C(Nc1ccc(O)cc1)c1ccccc1O,-7.09%,–
CC[C@@H]1Cc2cc(O)ccc2C2=C1c1ccc(O)cc1C[C@H]2CC,–,20 µM (active)
C=CCC1CCC(=O)N2CCCC12 (stereo unspecified),6.13% [at 107 µM],–
C[C@H]1CCC[C@@]2(C)CCCC[C@]12O,-4.17%,–
Cc1ccc(-c2ncc(Cl)cc2-c2ccc(S(C)(=O)=O)cc2)cn1,-8.61%,–
Brc1ccc(C2=NCCC(c3ccccc3)O2)cc1 (stereo unspecified),-12.7%,–
NNc1nnc(Cc2ccncc2)c2ccccc12,-16.1%,–
CCCCN1CC(COCc2ccccc2)OCCS1(=O)=O (stereo unspecified),14.1%,–
O=[N+]([O-])c1ccc(CN2CC(N3CC=CC3)CS2(=O)=O)cc1 (stereo unspecified),14.7%,–
C[C@H]1Cc2c(-c3ccccc3)nc3c(c2CO1)CN(S(=O)(=O)c1ccc(Cl)c2nonc12)CC3,-12.5% [at 8.59 µM],–
CC(=O)c1c(O)c(C)c(O)c(Cc2c(O)c3c(c(C(=O)/C=C\c4ccccc4)c2O)OC(C)(C)C=C3)c1O,–,15.8 µM (active)
CCCC1C(=O)N2C(N(C)C)=Nc3ccc(C)cc3N2C1=O (stereo unspecified),-4.84% [at 17.8 µM],–
O=C(C=Cc1ccccc1)Nc1cccc(C(=O)N2CCCCC2)c1,28.6%,–
C[C@@H]1O[C@@H](OC[C@H]2O[C@@H](Oc3cc(O)c4c(c3)O[C@H](c3ccc(O)c(O)c3)CC4=O)[C@H](O)[C@@H](O)[C@@H]2O)[C@H](O)[C@H](O)[C@H]1O,-8.36%,–
CC1C(O)CC2C(C(=O)O)=CO[C@@H](O[C@H]3OC(CO)C(O)C(O)C3O)C21 (stereo partly specified),-0.42%,–
NC(=O)C(=O)N/N=C/c1ccc([N+](=O)[O-])o1,-13%,–
COc1ccccc1-c1ccnc(-n2ncc(C(=O)NCCc3ccncc3)c2C)n1,-18.3%,–
CCCCCC(=O)N1C[C@H](n2cc(COC(=O)c3ccccc3)nn2)[C@@H](O)C[C@H]1c1ccc(Cl)cc1,-9.09%,–
COCCN1C(=S)NC(c2cccc(F)c2)C(C(=O)OC)=C1C (stereo unspecified),11% [at 8.59 µM],–
COc1cccc([C@@H]2Oc3ccc(Br)cc3C(=O)[C@H]2OC(=O)NCCc2ccc(OC)c(OC)c2)c1,33%,–
C=C(C(C)=O)C(O)c1cccs1 (stereo unspecified),inactive,–
CN1CCC[C@@H]1CCO[C@](C)(c1ccccc1)c1ccc(Cl)cc1,-29.2% [at 17.8 µM],–

Structure (SMILES),"activity change, negative = inhibition",Potency
COc1ccc([C@@H](NC(=O)C(F)(F)F)C2CCCC=C2c2ccccc2)cc1OC (stereo partly specified),-11.1% [at 8.59 µM],–
O=C(/C=C/c1cccc(F)c1)NC1CC1,9.73%,–
CCOC(=O)Cn1c(=O)sc2cccc(Cl)c21,-6.52%,–
CC(C)NC[C@H](O)c1ccc2ccccc2c1,inactive,–
CNc1ncnc2ccc(-c3cccc(NS(C)(=O)=O)c3)cc12,-5.28%,–
COC(=O)C1=C(C)N(Cc2ccccc2)C(=NCCc2ccccn2)NC1c1cccc(C(F)(F)F)c1 (stereo unspecified),-11.6% [at 8.59 µM],–
O=C1C(c2ccccn2)=[N+]([O-])c2ccccc21,1.18%,–
Cc1nnc(C(=O)NC(C)(C)c2nc(C(=O)NCc3ccc(F)cc3)c(O)c(=O)n2C)o1,-10.3%,–
OCC1CCCN(c2nc3cc4c(cc3cc2CNCc2cccs2)OCO4)C1 (stereo unspecified),-0.156%,–
CCN(CC)CCCC(C)Nc1ccnc2cc(Cl)ccc12 (stereo unspecified),inactive,–
O=C1NC(CC(=O)N2CCC(n3c(C4CCC4)nc4cccnc43)CC2)c2ccccc21 (stereo unspecified),-11.6%,–
COC(=O)C1=C(C(=O)OC)[C@@H]2N(C)c3ccccc3[C@@]23C[C@@H](C(=O)OC)N(C(=O)c2ccco2)C3=N1,11.9% [at 8.59 µM],–
Cc1csc(-c2coc3cc(O[C@@H]4O[C@H](CO)[C@@H](O)[C@@H](O)[C@H]4O)ccc3c2=O)n1,28%,–
Nc1ncnc2c1ncn2C1CC(O)C(CO)O1 (stereo unspecified),inactive,–
CC[C@H]1CN2CCc3cc(OC)c(OC)cc3[C@@H]2C[C@@H]1C[C@H]1NCCc2cc(OC)c(OC)cc21,–,0.1 µM (active)
C/C(Nc1ccc2oc(=O)ccc2c1)=C1/C(=O)CC2[C@@H]1C2(C)C (stereo partly specified),-4.73%,–
COc1cccc([C@@H]2Oc3ccc(Br)cc3C(=O)[C@H]2OC(=O)NCc2ccc3c(c2)OCO3)c1,-0.946%,–
CNC(=O)C[C@H]1C(=O)N(Cc2ccccc2)C[C@@H]1CSC,7.21%,–
CC(=O)Oc1c2c(c3c(c1CC=C(C)C)O[C@@]14C(=CC5CC1C(C)(C)OC4(C/C=C(\C)C(=O)O)C5=O)C3=O)OC(C)(CCC=C(C)C)C=C2 (stereo partly specified),–,6.31 µM (active)
CCCCCCc1cc2cc(OC)c(OC)cc2c2c(C(=O)OC)c(C(=O)OC)c(C(=O)OC)n12,-14.4% [at 8.59 µM],–
CCCCCCCC/C=C\CCCCCCCC(=O)OC[C@H](CO)OC(C)=O,inactive,–
C=O,7.43%,–
O=C(NCC1Cc2cc(F)cc(-c3cnccn3)c2O1)C1COc2ccccc2O1 (stereo unspecified),-10.2%,–
Cc1csc(-c2nc3ccccc3n2C)n1,29.1%,–
Nc1nc(/C(=C/CC(=O)O)C(=O)N[C@@H]2C(=O)N3C(C(=O)O)=CCS[C@H]23)cs1,-7.09%,–
